Screening data (PubChem)
An excerpt weighted towards active compounds, which were near 21% of everything screened.
Pf growth 48h = Primary qHTS for delayed death inhibitors of the malarial parasite plastid, 48 hour incubation; P. falciparum luciferase growth in erythrocytes, 48 h; 310,000 tested, 5.9% active; Potency, µM (highest dose often 28.7 µM), for the others: at the highest dose activity change, negative = inhibition, usual class: inhibitors; further: potency means the concentration at half of the fitted maximal effect; on the % scale 0 is the no-effect control and ±100 the full control effect
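Here the parasites carry a stable luciferase gene and grow inside erythrocytes in Albumax-based RPMI medium with compound for one erythrocytic cycle. Activity is scored as loss of luminescent signal.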
Cycloheximide cs = Cycloheximide Counterscreen for Small Molecule Inhibitors of Shiga Toxin; 300,000 tested, 12% active; max response, %; cell reporter, cycloheximide protein synthesis inhibition counterscreen; in the data active means max response mostly above about 13%, no sharp cut-off; inactive means mostly below about 14%; further: read at 38.3 µM for the half of the compounds with a filed dose; 0% is about no effect
Shiga toxin inh = A qHTS for Small Molecule Inhibitors of Shiga Toxin; 290,000 tested, 9.2% active; Vero cells, Shiga toxin protein synthesis inhibition reporter; inhibition, % at 38.7 µM; in the data active means inhibition mostly above about 28%, no sharp cut-off; inactive means mostly below about 43%; further: 0% is about no effect
Pf growth 96h = Primary qHTS for delayed death inhibitors of the malarial parasite plastid, 96 hour incubation. Potency, µM (highest dose often 28.7 µM), for the others: at the highest dose activity change, negative = inhibition, most hits filed as inhibitors. 320,000 tested, 6.9% active. P. falciparum luciferase reporter growth, 96 h; further: potency means the concentration at half of the fitted maximal effect; on the % scale 0 is the no-effect control and ±100 the full control effect
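Cell-based qHTS: luciferase-tagged P. falciparum in erythrocytes (2% hematocrit, 0.05% parasitemia final) incubated with compounds for 96 hours, 37 C, 5% CO2; luciferase detection reagent then added and luminescence measured.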
HCV inhibitor = qHTS Assay for Inhibitors of Hepatitis C Virus (HCV); Potency, µM (top dose mostly 41.8 µM), for the others: at the top dose activity change, negative = inhibition, hits mostly inhibitors; 340,000 tested, 3.4% active; Huh7.5.1 HCVcc-Cre infection, luciferase reporter, 44 h; AID 651820, 2012; further: potency means the concentration at half of the fitted maximal effect; on the % scale 0 is the no-effect control and ±100 the full control effect
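Infectious HCVcc-Cre (~0.5 moi) was added to cells just after compound, with cells seeded 4 h earlier at 1,000 per well. Luciferase activity after 44 h culture reported infection; substrate was incubated 15 min at room temperature before reading.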
HCMV inh = qHTS Assay for inhibitors of the human cytomegalovirus (HCMV) | HFF cells, HCMV-luciferase reporter, 72 h; active compounds read low | activity change, negative = inhibition, % at 57.5 µM | 410,000 tested, 4.5% active | AID 1259415, 2018; in the data active means activity change below about -60%; inconclusive means no clear call, values can overlap the other calls; inactive means above about -39%; further: on the % scale 0 is the no-effect control and ±100 the full control effect
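After 16 h attachment at 37C, HFF cells received test compound and HCMV-luciferase (1 PFU/cell); reporter luminescence read 72 h later, data normalized against buffer-only and known inhibitor Salinomycin.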
* hit, by the source's call; i = inactive; ? = inconclusive; · = no result given; + = active, no number; [ ] = dose if it differs, or a comment. Unless noted, the call rests on the fitted dose curve; in most records, active means well fitted inhibition curve with a large enough effect; inconclusive means small, poorly fitted or top-dose-only effect, or another doubt; inactive means no such curve, though single readings can be large or run the other way.

SMILES	Pf growth 48h	Cycloheximide cs	Shiga toxin inh	Pf growth 96h	HCV inhibitor	HCMV inh
Cc1ccc(-n2c(O)c(C=Nc3ccc(S(N)(=O)=O)cc3)c(=O)[nH]c2=O)cc1	?	-6.2	6.7	?	1.9%	-103.7*
CCOC(=O)C1CCCN(C(c2ccccn2)c2c(C)[nH]c3ccccc23)C1 (stereo not given)	10.1%	9.2	-4.8	?	22.3%	-86.7*
O=C(COC(=O)C1CC(=O)N(Cc2ccccc2)C1)c1ccc(Br)cc1 (stereo not given)	-10.3%	-1.5	-7.4	16.3%	0.2%	?
CCOC(=O)N1CCN(C(=O)CN2C(=O)NC(C)(c3ccc4ccccc4c3)C2=O)CC1 (stereo not given)	11.7µM*	·	·	?	5.3%	-10.8
COc1ccc(-n2c(C)cc(C(=O)NC3CCCCC3)c2C)cc1	?	58.1*	94.3*	?	18.5%	11.1
O=C1OC(CO)C(O)C(O)C1O (stereo not given)	1.0%	·	·	0.8%	·	·
CCN(CC)c1ccc(NC(=O)CSc2nc3ccccc3c(=O)n2-c2cc(S(=O)(=O)N(C)C)ccc2C)cc1	8.28µM*	1.0	-4.1	?	?	-24.9
CCc1ccc(-c2ccc3nnc(SCC(=O)Nc4cccc(C(C)=O)c4)n3n2)cc1	·	·	·	·	·	-22.2
CC(=O)Nc1ccc(NC(=O)C(=O)c2cn(CC(=O)N3CCCC3)c3ccccc23)cc1	-20.2%	-0.6	22.8	8.9%	·	-0.4
CCc1ccc(C2C(=O)c3ccccc3C2=O)cc1	·	·	·	·	-4.4%	7.7
O=C(CSc1ncn[nH]1)Nc1nc(-c2ccccc2)cs1	·	10.5	28.4	?	?	22.5
C[C@@H](NCCCc1cccc(C(F)(F)F)c1)c1cccc2ccccc12	7.57µM*	·	·	12µM*	·	-5.9
Cc1ccc(Cl)cc1N1CCN(Cc2cc3c(cc2O)CCC3)CC1	·	-1.1	-15.0	0.147µM*	0.8%	?
CCOc1ccc2nc(NC(=O)CS(=O)(=O)c3ccc(Cl)cc3)sc2c1	·	·	·	·	·	+
COc1ccc(CNC(=O)CC2N=C3c4ccccc4N=C(SCC(=O)Nc4ccc(C(C)C)cc4)N3C2=O)cc1 (stereo not given)	·	·	·	·	·	9.8
CC[n+]1c(/C=C/C=C/N(C(C)=O)c2ccccc2)sc2ccccc21	4.65µM*	10.5	24.7	9.28µM*	?	?
c1ccc(CCNc2nc(-c3ccncc3)nc3ccccc23)cc1	?	-0.8	-16.1	?	12.6µM*	-71.1*
CCNC(C)Cc1cccc(C(F)(F)F)c1 (stereo not given)	-4.8%	22.8	28.8	13.5µM*	·	·
Cc1ccccc1NC(=S)N(CCCN1CCC(C)CC1)Cc1ccco1	-25.6%	-1.3	-4.1	13.1µM*	-8.8%	4.1
S=C(Nc1ccc(Cl)c(Cl)c1)NC1CCCCC1	13.1µM*	56.4*	+	0.0%	?	-98.9*
CC(Nc1nc(N2CCNCC2)nc2ccccc12)c1ccccc1 (stereo not given)	2.94µM*	0.1	-6.7	0.0%	10µM*	-36.0
O=C(c1ccc2nc[nH]c2c1)N1CCN(S(=O)(=O)c2cccc(Cl)c2)CC1	·	·	·	·	-22.1%	26.6
Cc1cc(NC(=O)CSc2nnc(-c3ccc4c(c3)OCCO4)o2)no1	23.3%	21.9*	120.6*	-14.1%	12.6%	151.7
O=c1c2ccccc2nnn1CSc1nnc2ccccn12	161.5%	33.9*	99.0*	·	12.2%	28.7
CCn1cc(C(=O)N2CCN(c3ccccc3OC)CC2)c(=O)c2cc(S(=O)(=O)N3CCC(C)CC3)ccc21	·	·	·	·	·	-0.6
SMILES	Pf growth 48h	Cycloheximide cs	Shiga toxin inh	Pf growth 96h	HCV inhibitor	HCMV inh
COC(=O)c1nnn(CC(=O)Nc2c(C)cccc2C)c1N	·	·	·	·	·	-6.0
Cc1cccc(CN2CCC(C(=O)Nc3cccc(-c4cscn4)c3)CC2)n1	?	3.6	-2.8	-15.5%	-0.8%	?
O=C(c1cc2ccccc2cc1O)N1CCN(c2ccc([N+](=O)[O-])cc2)CC1	6.57µM*	·	·	?	?	2.6
O=C(Nc1nccs1)C1Cc2ccccc2CN1S(=O)(=O)c1ccc(F)cc1 (stereo not given)	291.5%	48.2*	94.1*	i	-15.3%	-20.1
CN(C)c1ccc(/C=C/C=C/c2sc3ccccc3[n+]2C)cc1	15.7%	1.9	-8.8	40.8%	?	-95.3*
Cc1ccc(S(=O)(=O)N(C)CC(=O)NCCCn2ccnc2)cc1	2.8%	-1.1	-3.4	22.7%	6.8%	9.6
CCOC(=O)C1CCN(C(=O)Cn2cnc3sc(C)c(S(=O)(=O)N4CCC(C)CC4)c3c2=O)CC1	4.15µM*	-1.3	7.9	10.7%	-7.5%	-6.5
CCOc1cccc(=O)c2c(C)n(Cc3ccco3)c(C)c12	9.28µM*	4.9	9.7	?	?	-26.4
CCOC(=O)N1CCN(S(=O)(=O)c2ccc(F)c(C(=O)Nc3cc(C)cc(C)c3)c2)CC1	8.28µM*	-0.5	9.3	?	?	17.5
F[B-](F)(F)COCc1ccccc1Br	·	·	·	·	15.0%	4.2
COc1cccc(OC)c1C(=O)Nc1sc2c(c1C#N)CCC2	-19.6%	0.5	9.7	-17.7%	-16.9%	-8.5
Cn1c(=O)c(-c2cc(=O)[nH][nH]2)c(O)c2ccccc21	14.8%	-3.9	-7.5	35.5%[1.15 µM]	23.8%	16.7
Cc1cc(NCc2ccccn2)n2c(nc3ccccc32)c1C#N	?	6.7	-23.3	89.3%	11.4%	-19.1
Cc1cc(NC(=O)CSCC(=O)OCc2nnc(-c3ccccc3)o2)no1	22.2%	15.9*	29.5	26.4%	15.6%	40.2
COc1ccc(Cn2ccc3nc(C)c(C(=O)Nc4cc(OC)c(OC)c(OC)c4)cc3c2=O)cc1	·	·	·	·	·	22.4
Cc1cc(C)n2nnnc2c1C#N	18.2%	7.4	-1.6	13.1µM*	2.1%	-11.1
CCCCNC1c2ccccc2C(=O)N1Cc1ccccc1 (stereo not given)	8.0%	-1.7	-6.8	?	8.0%	-7.9
CCCCN(CC)C(=O)CSc1nc2n[nH]c(C)c2c(=N)n1-c1cccc(Cl)c1	·	·	·	·	·	-10.0
CNC(=O)c1ccc(NC(=O)c2nsc3ccccc23)cc1	·	·	·	·	·	162.8
